FadD28 binding: inhibitors of Mycobacterium tuberculosis FadD28 bisubstrate binding. 360,000 compounds, 0.22% hits. inhibition, % at 12.5 µM. FadD28 bisubstrate probe binding, fluorescence polarization. AID 588549; in the data active means inhibition above about 8.5%, passing the limit was not always enough
TcdB GH inh: inhibitors of Clostridioides difficile toxin B glycohydrolase; P18177; TcdB glycohydrolase enzymatic assay, plate reader; inhibition, % at 9.99 µM; 350,000 compounds, 0.24% hits; AID 652162; in the data active means inhibition above about 10%
Vc quorum ag-1: quorum light induction in luxS cqsA deficient V. cholerae; V. cholerae BH1578 lux reporter, luminescence, 6 h; activation, % at 18.7 µM; 350,000 compounds, 0.16% hits; AID 588436; in the data active means activation mostly above about 9.7%, no sharp cut-off
Mtb BioA inh: BioA (M. tuberculosis) enzyme inhibition; AID 602481; inhibition, % at 9.99 µM; 360,000 compounds, 0.096% hits; purified M. tuberculosis BioA enzyme, plate reader; in the data active means inhibition above about 40%
Vc quorum ag-2: quorum light induction in BH1578 reporter strain. shares compounds with Vc quorum ag-1. V. cholerae BH1578 lux reporter, luminescence, 6 h. activation, % at 50 µM. 620 tested, under 10 active. AID 602243; call rule not given here
HeLa 24h tox: kills HeLa cells within 24 hours; shares compounds with Vc quorum ag-1; HeLa viability, CellTiter-Glo ATP luminescence; activity change, negative = cytotoxicity, % at 35 µM; 25 tested, under 10 active; AID 624140;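 active means signal drop with fitted half-maximal concentration at or below twice the highest valid dose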
Active calls of the source: *; i = inactive; nt = no result given; + = active, no number. In the library only some 0.54% were active in any assay of this set; here they are far more common.

SMILES	FadD28 binding	TcdB GH inh	Vc quorum ag-1	Mtb BioA inh	Vc quorum ag-2	others
O=[N+]([O-])c1ccc(N(CCO)CCO)c2c1no[n+]2[O-]	1	4	39*	-50	2
CCS(=O)(=O)NCC[C@@H]1CC[C@@H](NC(=O)C2CCOCC2)[C@@H](CO)O1	nt	0	nt	-2	nt
Cc1cc(C(=O)CSc2nnc(-c3ccco3)o2)c(C)n1CC1COc2ccccc2O1 (configuration not stated)	-1	nt	18	-1	1
C[C@H](CO)N1C[C@H](C)[C@H](CN(C)Cc2ccccc2)Oc2ncc(-c3ccc(F)cc3)cc2C1=O	nt	1	nt	0	nt
[O-][n+]1ccccc1/C=C/c1ccccc1	-1	1	0	nt	nt
Nc1nnc(-c2ccc(Cl)cc2Cl)s1	-1	0	470*	nt	69
CC(C)N1CCc2c(sc(NC(=O)c3ccc4ccccc4c3)c2C(N)=O)C1	-4	-3	138*	-7	1
CC(=O)c1cccc(NC(=O)COC(=O)Cc2ccc(Cl)cc2)c1	-4	0	14	1	0
Cn1c(C(=O)NC2CCCCC2)cc2c(=O)n(C)c3ccccc3c21	0	-1	245*	0	i
O=C(CSc1nnc(-c2ccccc2)n1-c1ccc(Cl)cc1)N/N=C/c1ccco1	0	nt	0	-1	nt
CCCOc1ccc(-c2nc(C#N)c(N3CCN(CC)CC3)o2)cc1	-1	nt	12	nt	14
C[C@H]1CN([C@@H](C)CO)C(=O)c2cccc(NS(=O)(=O)c3ccccc3)c2O[C@H]1CN(C)S(C)(=O)=O	nt	0	nt	-2	nt
CC12CCC(=O)N1C(C(=O)NNC(=O)COc1ccc(Br)cc1)CS2 (configuration not stated)	-1	1	12	0	0
FC(F)Oc1ccccc1NC(=S)NCc1ccco1	-4	nt	12	0	0
COc1ccc(-c2ccc3c(c2)[C@@H]2[C@@H](CCN2C(=O)Cc2cccnc2)[C@@H](CO)N3C)cc1	nt	2	nt	29	nt
COc1ccc(/C=N/NC(=O)c2cccc([N+](=O)[O-])c2)cc1O	2	1	0	nt	nt
CCC1C(=O)NCCN1C(=O)CCc1nnc(CCc2ccc(OC)cc2)o1 (configuration not stated)	-4	0	11	0	0
COc1cccc(-n2sc3c(c2=S)-c2cc(OC)ccc2NC3(C)C)c1	0	nt	i	1	nt
CCCn1nnnc1NCc1ccc(N(C)C)cc1	1	-1	nt	4	i
CC(C)(C)c1nc(N2CCN(C(=O)c3ccco3)CC2)c2nnn(Cc3ccccc3)c2n1	-4	nt	17*	2	0
CC(C)C(NC(=O)c1ccc(S(=O)(=O)N2CCOCC2)cc1)c1nc2ccccc2[nH]1 (configuration not stated)	2	nt	14	2	0
O=C(C[C@H]1C[C@H]2c3cc(NC(=O)NC4CCCC4)ccc3O[C@H]2[C@@H](CO)O1)NCc1ccc(Cl)cc1	nt	0	nt	0	nt
COc1ccc(CC(=O)N2CCC(Nc3nc4ccccc4n3Cc3ccc(F)cc3)CC2)cc1	-8	nt	15*	3	0
CCN(CC)C(=O)c1sc(NC(=O)Cc2ccc(OC)cc2)c(C#N)c1C	-1	nt	17*	-1	0
Cc1oc(-c2ccccc2)nc1CN1C(=O)CN=C(c2ccccc2)c2ccccc21	-3	-1	0	0	nt
SMILES	FadD28 binding	TcdB GH inh	Vc quorum ag-1	Mtb BioA inh	Vc quorum ag-2	others
C[C@@H]1CN([C@H](C)CO)C(=O)c2cc(-c3ccccc3)cnc2O[C@H]1CN(C)C(=O)c1cccc(F)c1	nt	nt	nt	7	nt
O=C(COC(=O)c1ccc(Cl)c(S(=O)(=O)N2CCCCCC2)c1)Nc1ccccc1	62*	1	0	nt	nt
CO[C@H]1CN(C)C(=O)c2cc(NC(=O)C3CCOCC3)ccc2OC[C@H](C)N(Cc2cccnc2)C[C@H]1C	nt	nt	nt	-3	nt
O=C(NCC1CCCO1)C1CCN(C(=O)c2ccc(Cl)cc2)CC1 (configuration not stated)	0	nt	17*	0	0
COc1ccccc1NS(=O)(=O)c1cccc(C(=O)NCC(c2ccco2)N2CCCCC2)c1 (configuration not stated)	-2	0	14	-3	0
C[C@H](CO)N1C[C@H](C)[C@@H](CN(C)Cc2ccc(C(=O)O)cc2)Oc2ccc(NC(=O)Cc3ccccc3)cc2CC1=O	nt	0	nt	0	nt
CO[C@@H]1CN(C)C(=O)c2ccc(NC(=O)c3cnccn3)cc2OC[C@@H](C)N(CC2CC2)C[C@@H]1C	nt	1	nt	nt	nt
CCCNC(=O)N(C)C[C@H]1Oc2ncc(-c3cccc(C#N)c3)cc2C(=O)N([C@H](C)CO)C[C@H]1C	nt	nt	nt	1	nt
C[C@@H]1CN([C@H](C)CO)C(=O)Cc2cc(NS(=O)(=O)c3ccccc3)ccc2O[C@@H]1CN(C)CC1CC1	nt	-3	nt	1	nt
C[C@@H]1CN([C@@H](C)CO)C(=O)c2cc(NC(=O)Nc3ccc4c(c3)OCO4)ccc2O[C@@H]1CN(C)C(=O)Nc1ccccc1	nt	nt	nt	-1	nt
O=C(NCc1nc(-c2ccccc2)no1)c1cccs1	-2	0	179*	1	45
CCn1nnnc1NCc1ccc(SC)cc1	-4	3	nt	-1	i
COc1ccc(NC(=O)N(C)C[C@H]2OCc3ccccc3-c3c(n(C)c4ccccc34)C(=O)N([C@@H](C)CO)C[C@@H]2C)cc1	nt	1	nt	1	nt
Cc1ccc(C(=O)OCC(=O)Nc2ccccc2)cc1NC(=O)c1ccco1	2	nt	7	0	0
O=C(N[C@H]1CC[C@@H](CCNC(=O)c2ccccc2F)O[C@@H]1CO)c1cnccn1	nt	0	nt	2	nt
c1ccc(OCc2cc(-c3ccccc3)no2)cc1	-3	1	-1	nt	nt
CCCn1nnnc1NCc1ccc(C(C)C)cc1	0	2	nt	-4	i	HeLa 24h tox=6
CC(=O)N/N=C(\C)c1ccc2c(c1)OCCO2	-1	1	i	nt	nt
CCCNC(=O)C[C@H]1CC[C@H]2[C@@H](COc3ccc(NC(=O)c4ccc(Cl)cc4)cc3C(=O)N2C)O1	nt	0	nt	4	nt
CCOc1ccc2ccccc2c1/C=N/NC(=O)c1cc(C)[nH]n1	-6	7	0	0	nt
Clc1ccc(-n2c(SC/C=C/c3ccccc3)nnc2-c2cccnc2)cc1	-6	nt	i	5	nt
Cn1c(CCNC(=O)c2ccco2)nc2cc(NC(=O)NC3CCCCC3)ccc21	-2	nt	7.6*	-2	0
COC(=O)c1cnn(-c2nc(-c3ccccc3)cs2)c1N	-1	1	70*	-2	0
O=S(=O)(Nc1ccc(-c2ccc3nncn3n2)cc1)c1ccccc1Cl	-1	1	i	nt	nt
Cc1ccc(C(=O)OCC(=O)NCC(F)(F)F)cc1C	-4	2	21	nt	153
SMILES	FadD28 binding	TcdB GH inh	Vc quorum ag-1	Mtb BioA inh	Vc quorum ag-2	others
CCCn1nnnc1NCc1ccccc1Cl	-3	1	i	0	nt	HeLa 24h tox=2
COCC(=O)NCc1ccc2c(c1)cc(C)n2C	0	0	-6	nt	nt
Cc1ccc(C)c(OCCC(=O)OCC(=O)NC2CC2)c1	0	3	27	-1	0
CC(C)NC(=O)c1ccc(-c2cccc(C(F)(F)F)c2)o1	-1	nt	33*	1	0
Cc1cc(=O)[nH]c(CN2CCC(c3ccccc3)CC2)n1	0	0	nt	nt	1
CCCCOC(=O)n1c(=O)oc2ccccc21	-4	nt	231*	-1	118
Cc1cc2c(cc1S(=O)(=O)N(C)c1ccccc1)NC(=O)CO2	-3	21*	0	6	nt
Cc1onc(-c2ccccc2)c1C(=O)n1cccn1	-3	nt	22*	-1	0

Assay outcomes deposited in PubChem BioAssay by Broad Institute.
